Assay [1] can be described thus: A549 cell viability effects, profiling panel, calcein-AM fluorescence, 48 h, basal (AID 1162). Particulars: higher = more signal.
Assay [2] can be described thus: adipocyte viability effects, profiling panel, cell-based, 3T3-L1 adipocytes, calcein-AM fluorescence, 48 h, basal (AID 1163). Particulars: 3T3-L1 adipocytes viability, higher = more signal.
Assay [3] is described as follows: HepG2 cell viability effects, profiling panel, calcein-AM fluorescence, 48 h, basal (AID 1164). Particulars: higher = more signal.
Assay [4] in a line: MM1S cell viability effects, profiling panel, calcein-AM fluorescence, 48 h, basal (AID 1165).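 Note: viability of MM1S multiple myeloma cells under basal unstimulated conditions.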 Particulars: higher = more signal.
Assay [5] in a line: basal RPMI8226 viability, no added stimulus, profiling panel, cell-based, calcein-AM fluorescence, 48 h, PK04 Diversity Set (AID 1166).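 Note: cells grown under basal conditions without added stimulus.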 Particulars: RPMI8226 myeloma viability, higher = more signal.
Assay [6] in a line: basal HepG2 mitochondrial membrane potential changes, profiling panel, cell-based, JC-1 fluorescence, 24 h, 100 nL compound (AID 1167). Particulars: higher = more signal.
Assay [7] can be described thus: basal 3T3-L1 adipocyte mitochondrial potential changes, profiling panel, cell-based, JC-1 fluorescence, 3T3-L1 adipocytes, 24 h, 100 nL compound (AID 1168). Particulars: JC-1 mitochondrial fluorescence, higher = more signal, called active from +8 up or from −8 down.
Assay [8] in a line: basal RPMI8226 mitochondrial membrane potential changes, profiling panel, cell-based, JC-1 fluorescence, 24 h, 100 nL compound (AID 1169). Particulars: RPMI8226 myeloma, JC-1 mitochondrial potential fluorescence, higher = more signal.
Assay [9] is described as follows: basal MM1S mitochondrial membrane potential changes, profiling panel, cell-based, JC-1 fluorescence, 24 h, 100 nL compound (AID 1170). Particulars: higher = more signal.
Assay [10] can be described thus: A549 lung cancer cell viability effects, profiling panel, resazurin fluorescence, 24 h, PK04 Diversity Set (AID 1171). Particulars: higher = more signal, called active from +8 up or from −8 down. (Alamar Blue is a resazurin reagent that responds to reducing activity.)

The structures appear in SMILES notation. Activity calls are given as the source filed them.

Here are results for 16 compounds from PubChem BioAssay.
Note: test concentration not given here.

Take `CCN1C(C)=C(C(=O)OC)[C@@H](c2ccccc2)N2C(=O)[C@@]3(C(=O)OC)O[C@@]12[C@@H]1C(=O)N(C)C(=O)[C@@H]13`: the z-score in assay [1] was 0.0516; in assay [2] it was 0.59; in assay [3], -0.616; in [4], -1.51; in assay [5], 0.68; in [6] it was 0.684. Further, the z-score in assay [7] was 1.15 (inactive); in assay [8] it was 0.644; in assay [9] it was -0.196; in assay [10], 0.363 (inactive).

`CO[C@@H]1COC(=O)[C@H](C)NC(=O)CC=C[C@@H](C)[C@H](OC)COC(=O)[C@H](C)NC(=O)CC=C[C@H]1C`: the z-score in assay [1] is 1.2; in assay [2] it was -0.0006; in assay [3], 1.01; in [4], 0.419; in [5], 0.973; in assay [6], 0.51. For the same compound, the z-score in [7] was 1.44 (inactive); in [8] it was -1.04; in assay [9], 1.95; in assay [10], 0.787 (inactive).

With `NC(=O)NCC#Cc1ccc2c(c1)[C@]1(C(=O)N2)[C@H](C(=O)N2CCCCCCC2)[C@H]2C(=O)O[C@H](c3ccccc3)[C@H](c3ccccc3)N2[C@@H]1c1ccccc1OCCO`, the z-score in assay [1] was -0.21; in assay [2] it was 1.36; in assay [3], -0.0395; in assay [4], -2.48; in assay [5], -0.583; in [6], -1.25. The z-score in assay [7] was 1.03 (inactive); in assay [8], -0.56; in assay [9] it was -0.693; in [10], 1.28 (inactive).

With `COc1ccc(-c2cc3c(c(-c4ccccc4)n2)[Si](C(C)C)(C(C)C)O[C@H]3c2ccccc2)cn1`, the z-score in assay [1] was 0.705; in [2], -0.263; in [3], 0.674; in assay [4], -1.48; in assay [5], -1.85; in assay [6], -1.57. The z-score in assay [7] is -0.739 (inactive); in assay [8], -0.707; in [9] it was -0.225; in [10], 1.51 (inactive).

As for `[N-]=[N+]=Nc1ccccc1C[C@@]1(C(=O)N2CCOCC2)N=C(c2ccc(OCCCO)cc2)O[C@@H]1c1ccccc1N=[N+]=[N-]`, the z-score in [1] is -0.71; in assay [2] it was 0.271; in assay [3], -1.19; in assay [4], -3.45; in [5], -4.53; in [6], 0.925. The z-score was 1.98 (inactive) in assay [7], -1.23 in [8], -1.54 in [9] and -1.32 (inactive) in assay [10].

Regarding `COCCOC(=O)N1C(=O)[C@@]2(c3cc(C#CCNC(N)=O)ccc31)[C@H](c1ccc(OCCO)cc1)N1[C@H](c3ccccc3)[C@H](c3ccccc3)OC(=O)[C@H]1[C@@H]2C(=O)N1CCCCCCC1`, the z-score is 0.118 in [1]; 1.97 in assay [2]; -0.164 in assay [3]; -0.115 in assay [4]; 0.269 in assay [5]; -0.411 in assay [6]. Besides, the z-score is -3.07 (inactive) in [7], -0.659 in [8], -1.11 in assay [9] and 0.643 (inactive) in [10].

For the compound `COc1cc([C@@H]2N[C@H](C(=O)O)Cc3c2[nH]c2ccccc32)cc(OC)c1OC`, the z-score in assay [1] is 0.937; in assay [2], 1.05; in assay [3] it was -0.793; in assay [4], -0.0434; in assay [5], 0.407; in assay [6], -0.737. Also, the z-score in [7] is -0.135 (inactive); in assay [8] it was -0.663; in assay [9], 0.639; in assay [10] it was 0.455 (inactive).

On to `O=C(CS)NCCCCCCNC(=O)[C@@H]1C[C@@H]2C(=O)N[C@@H](Cc3ccccc3)C(=O)N2[C@@H]1c1ccc(O)cc1`, for which the z-score in [1] is -0.401; in assay [2], 0.861; in [3], -0.963; in [4], -0.0227; in [5], 0.612; in assay [6], -1.67. For the same compound, the z-score was -0.654 (inactive) in assay [7], -0.208 in assay [8], -0.716 in assay [9] and -0.226 (inactive) in assay [10].

In the case of `C[C@@H]1CC[C@H]2C(=O)N3CCC[C@H]3C(=O)N2[C@H]1c1ccc(Br)cc1`, the z-score is 1.09 in [1]; -0.0296 in assay [2]; 0.0327 in [3]; 0.517 in [4]; 0.0262 in assay [5]; 0.412 in assay [6]. Further, the z-score in assay [7] is 1.02 (inactive); in assay [8] it was -0.167; in assay [9], 0.324; in assay [10], 0.673 (inactive).

Turning to `CO[C@@H]1COC(=O)[C@@H]2CCCN2C(=O)CC=C[C@@H](C)[C@H](OC)COC(=O)[C@@H]2CCCN2C(=O)CC=C[C@H]1C`, the z-score is 0.798 in assay [1]; 0.185 in assay [2]; 1.21 in [3]; 0.283 in assay [4]; 0.142 in [5]; -0.123 in assay [6]. Besides, the z-score in assay [7] is 1.15 (inactive); in [8], -0.695; in assay [9], 2.22; in assay [10], 1.82 (inactive).

As for `CO[C@@H]1COC(=O)[C@H](COCc2ccccc2)NC(=O)CC=C[C@@H](C)[C@H](OC)COC(=O)[C@H](COCc2ccccc2)NC(=O)CC=C[C@H]1C`, the z-score in [1] is 0.404; in assay [2], 0.67; in assay [3], -0.0841; in assay [4] it was 0.0234; in assay [5] it was 0.711; in assay [6], 0.849. Moreover, the z-score in assay [7] is 1 (inactive); in [8] it was 0.525; in [9] it was 0.178; in assay [10], 0.296 (inactive).

Consider `CC(C)N1CC=CC23O[C@@H]4/C=C\CCCOC(=O)C4[C@H]2C(=O)N(CCCCCO)[C@@H]3C1=O` (stereo not given in full), for which the z-score in assay [1] is 0.196; in assay [2], 1.24; in [3], 0.791; in assay [4], 1.64; in assay [5], 0.0268; in [6] it was 0.446. For the same compound, the z-score in [7] was 1.31 (inactive); in [8], -0.197; in assay [9], 0.599; in assay [10], 0.929 (inactive).

Consider `O=C1NC(=O)C2C1C=CC(C(O)C=Cc1ccc([N+](=O)[O-])cc1)N2Nc1ccccn1` (stereo not given), for which the z-score in assay [1] was 0.183; in assay [2] it was -1.49; in [3] it was 0.324; in [4], -0.141; in assay [5] it was -0.411; in assay [6] it was -0.249. In addition, the z-score in [7] was -0.304 (inactive); in [8], 0.412; in [9], 0.423; in assay [10], -0.355 (inactive).

On to `C=C(C(=O)CC[C@H](OC(=O)c1ccccc1-c1ccccc1C(=O)O)c1ccc(CO)o1)C(C)C`, for which the z-score in assay [1] is -0.473; in assay [2], -0.284; in assay [3] it was -0.396; in assay [4], -0.263; in assay [5] it was 0.0025; in [6] it was -0.906. Further, the z-score in [7] is -0.244 (inactive); in assay [8], 0.374; in assay [9], 0.668; in assay [10] it was 0.529 (inactive).

`COCCCNC(=O)[C@@H]1c2ccccc2C(=O)N(CC23CC4CC(CC(C4)C2)C3)[C@H]1c1ccc(CO)cc1`: the z-score in assay [1] is 0.0071; in assay [2], 1.3; in [3], 0.0729; in [4] it was -0.193; in [5] it was -0.996; in [6], 1.12. For the same compound, the z-score in assay [7] is -0.227 (inactive); in assay [8], 0.0172; in assay [9], 0.0814; in assay [10] it was 0.729 (inactive).

Consider `C=C[C@H](OC)[C@@H](OC(=O)Nc1ccc(SC)cc1)c1ccc(O)c(F)c1`, for which the z-score in [1] was 0.137; in assay [2], 0.0047; in assay [3], -0.14; in assay [4], -0.913; in assay [5] it was -1.07; in [6], -2.33. In addition, the z-score in assay [7] was 3.02 (inactive); in [8], -1.09; in assay [9], -0.75; in assay [10] it was -0.538 (inactive).
